Measured values from PubChem BioAssay.
Active and inactive are the calls of the source. Unless noted, no rule for the calls is given here.

Tests used:
[1] = test system: Wnt5a (protein binding on small-molecule microarray); experiment: Wnt5a binders on small-molecule microarray, primary screen, biophysical, 635/667 nm fluorescence (AID 1142); settings: 635 nm fluorescence, higher = more signal;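 also: fluorescence read at 667 nm with signal to noise per printed feature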
[2] = cell viability in Huh7 cells, primary screen, cytotoxicity control for HCV replication inhibitor project, CellTiter-Glo luminescence, basal, 48 h (AID 1143); settings: Huh7 HCV replicon, higher = more signal, called active from +8 up or from −8 down;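 also: Huh7 hepatoma cells carrying a hepatitis C replication reporter with no stimulus; test concentration not given here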
[3] = P. aeruginosa biofilm formation inhibitors, primary screen, PAO1 strain, BacTiter-Glo luminescence, LB-PBS (AID 1144); settings: 12 h, higher = more signal
[4] = CREB reporter modulators without forskolin, primary screen, cell-based, PC12, CRE-LacZ reporter, unstimulated (AID 1145); settings: no forskolin, luminescence, 4.5 h, higher = more signal, called active from +8 up or from −8 down
[5] = CREB reporter modulators under forskolin, primary screen, cell-based, PC12, CRE-LacZ reporter, forskolin-stimulated (AID 1146); settings: luminescence, 4.5 h, higher = more signal, called active from +8 up or from −8 down;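 also: PC12 cells with 6xCRE LacZ reporter stimulated by forskolin 10 µM; beta-galactosidase reporter signal reflecting CREB driven transcription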
[6] = biological target: Streptavidin (Streptomyces avidinii) (UniProt P22629); experiment: streptavidin binders on small-molecule microarray, primary screen, artefact control for SMM compound annotation, biophysical, 635/667 nm fluorescence (AID 1147); settings: streptavidin binding, higher = more signal;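 also: signal reflects streptavidin binding to arrayed compounds as a control protein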
[7] = small-molecule binders of probe aInhba, primary screen, biochemical, small-molecule microarray, 635/667 nm fluorescence (AID 1148); settings: higher = more signal;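 also: score merges 667nm spot fluorescence with signal-to-noise for antibody binding to printed compounds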
[8] = biological target: Torsin-1A (Homo sapiens) (UniProt O14656); experiment: torsin A binders from cell lysate, primary screen, small-molecule microarray, wild-type, 635/667 nm (AID 1149); settings: COS7 hTOR1A-WT lysate, 635 nm fluorescence, higher = more signal
[9] = biological target: Torsin-1A (Homo sapiens) (UniProt O14656); experiment: small-molecule binders of mutant TOR1A in lysate, primary screen, cell lysate, small-molecule microarray, COS7 lysate, 635/667 nm fluorescence (AID 1150); settings: COS7 hTOR1A mutant lysate, 635 nm fluorescence, higher = more signal;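 also: score pools 667 nm emission and signal to noise measuring lysate protein binding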
[10] = test system: Sonic hedgehog protein (Shh); experiment: small-molecule binders of Shh protein, primary screen, biochemical, small-molecule microarray, 635/667 nm fluorescence (AID 1151); settings: small-molecule microarray binding, 635 nm fluorescence; higher = more signal;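 also: Shh protein binding to compounds spotted on small-molecule microarray slides; score combines spot fluorescence intensity with signal-to-noise across triplicate slides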
[11] = E. coli DRC41 culture turbidity changes, primary screen, E. coli filamentation inducer project, strain DRC41, OD650, 48 h (AID 1152);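 also: E. coli MC1000 strain DRC41 lacking acrAB efflux pump and sulA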; settings: E. coli DRC41 (acrAB sulA), higher = more signal, called active from +8 up or from −8 down
[12] = small-molecule binders of probe aLefty1, primary screen, biochemical, small-molecule microarray, 635/667 nm fluorescence (AID 1153); settings: higher = more signal;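 also: score merges spot fluorescence with signal-to-noise ratio from the scanned slide images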
[13] = PSAC antagonists in infected red cells, primary screen, cell-based, P. falciparum Indochina, OD700, 1 h (AID 1154); settings: P. falciparum Indochina infected RBC osmotic lysis, higher = more signal, called active from +8 up or from −8 down
[14] = PSAC antagonists in infected red cells, primary screen, cell-based, P. falciparum Indochina, OD700, 2 h (AID 1155);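 also: lysis reports solute entry through the parasite surface anion channel PSAC; channel blockers reduce lysis of infected cells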; settings: P. falciparum Indochina infected erythrocytes, osmotic lysis OD700; higher = more signal, called active from +8 up or from −8 down
[15] = osmotic lysis modulators in infected erythrocytes, primary screen, PSAC antagonist project, cell-based, P. falciparum Indochina, OD700, 3 h (AID 1156); settings: higher = more signal, called active from +8 up or from −8 down
[16] = PSAC antagonists in infected red cells, primary screen, cell-based, P. falciparum Indochina, OD700, 18 h (AID 1157); settings: P. falciparum Indochina infected erythrocytes, osmotic lysis OD700, 18 h; higher = more signal, called active from +8 up or from −8 down
[17] = modulators of S6 phosphorylation in cells, primary screen, cell-based, A549, cytoblot, luminescence, serum-stimulated (AID 1158); settings: A549 phospho-S6 cytoblot, 5 h, higher = more signal;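 also: serum-stimulated A549 lung adenocarcinoma cells; signal is phosphorylated S6 detected by cytoblot immunostaining with HRP secondary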
[18] = biological target: NADPH oxidase 2 (Homo sapiens) (UniProt P04839); experiment: NOX2-dependent H2O2 signal modulators, primary screen, NOX inhibitor project, cell-based, HEK293-NOX2, PMA-stimulated, Amplex Red fluorescence (AID 1159); settings: 45 min, higher = more signal, called active from +8 up or from −8 down; also: test concentration not given here
[19] = biological target: NADPH oxidase 4 (Homo sapiens) (UniProt Q9NPH5); experiment: NOX4-dependent H2O2 signal modulators, primary screen, NOX inhibitor project, cell-based, HEK293-NOX4, tetracycline-induced, Amplex Red fluorescence (AID 1160); settings: 45 min, higher = more signal, called active from +8 up or from −8 down
[20] = biological target: NADPH oxidase 5 (Homo sapiens) (UniProt Q96PH1); experiment: NOX5-dependent H2O2 signal modulators, primary screen, NOX inhibitor project, cell-based, HEK293-NOX5, Amplex Red fluorescence (AID 1161); settings: HEK293-NOX5, ionomycin, 45 min, higher = more signal
Chain of NADPH oxidase 5 (Homo sapiens) (Q96PH1 whole entry, looked up): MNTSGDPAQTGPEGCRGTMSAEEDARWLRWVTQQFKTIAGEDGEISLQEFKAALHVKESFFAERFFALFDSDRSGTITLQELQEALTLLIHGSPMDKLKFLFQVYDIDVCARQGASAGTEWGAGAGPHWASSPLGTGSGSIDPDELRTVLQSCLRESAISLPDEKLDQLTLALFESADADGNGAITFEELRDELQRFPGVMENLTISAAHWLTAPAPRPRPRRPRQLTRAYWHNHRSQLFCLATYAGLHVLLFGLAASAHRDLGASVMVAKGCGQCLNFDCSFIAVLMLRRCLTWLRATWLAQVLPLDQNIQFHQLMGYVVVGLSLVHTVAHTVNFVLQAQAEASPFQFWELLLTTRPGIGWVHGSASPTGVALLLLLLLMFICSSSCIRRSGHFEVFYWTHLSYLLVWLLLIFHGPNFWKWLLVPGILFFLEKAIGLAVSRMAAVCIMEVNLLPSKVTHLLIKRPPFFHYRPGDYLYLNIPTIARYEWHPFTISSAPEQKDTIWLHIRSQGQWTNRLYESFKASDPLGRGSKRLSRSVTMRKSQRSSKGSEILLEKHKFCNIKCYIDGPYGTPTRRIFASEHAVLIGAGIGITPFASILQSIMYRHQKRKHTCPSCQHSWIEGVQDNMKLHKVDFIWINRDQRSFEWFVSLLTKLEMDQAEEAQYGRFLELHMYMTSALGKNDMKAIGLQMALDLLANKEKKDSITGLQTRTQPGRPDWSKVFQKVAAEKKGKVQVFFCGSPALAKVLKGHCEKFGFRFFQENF

Chain of Torsin-1A (Homo sapiens) (O14656 whole entry, looked up): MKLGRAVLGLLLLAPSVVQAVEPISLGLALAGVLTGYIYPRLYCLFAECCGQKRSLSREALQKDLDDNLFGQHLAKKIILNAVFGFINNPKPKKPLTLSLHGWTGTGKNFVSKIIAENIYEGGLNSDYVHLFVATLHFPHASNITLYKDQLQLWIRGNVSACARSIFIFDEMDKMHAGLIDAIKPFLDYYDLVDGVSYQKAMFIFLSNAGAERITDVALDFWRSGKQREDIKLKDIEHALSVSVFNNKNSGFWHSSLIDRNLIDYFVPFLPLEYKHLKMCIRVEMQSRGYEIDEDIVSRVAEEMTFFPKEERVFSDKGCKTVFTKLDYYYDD
Chain of Streptavidin (Streptomyces avidinii) (P22629 whole entry, looked up): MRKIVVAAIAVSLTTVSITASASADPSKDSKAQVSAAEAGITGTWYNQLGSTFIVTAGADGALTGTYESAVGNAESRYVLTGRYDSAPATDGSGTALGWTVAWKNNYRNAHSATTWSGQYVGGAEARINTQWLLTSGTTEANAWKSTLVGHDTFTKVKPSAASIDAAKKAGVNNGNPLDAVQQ
Chain of NADPH oxidase 4 (Homo sapiens) (Q9NPH5 whole entry, looked up): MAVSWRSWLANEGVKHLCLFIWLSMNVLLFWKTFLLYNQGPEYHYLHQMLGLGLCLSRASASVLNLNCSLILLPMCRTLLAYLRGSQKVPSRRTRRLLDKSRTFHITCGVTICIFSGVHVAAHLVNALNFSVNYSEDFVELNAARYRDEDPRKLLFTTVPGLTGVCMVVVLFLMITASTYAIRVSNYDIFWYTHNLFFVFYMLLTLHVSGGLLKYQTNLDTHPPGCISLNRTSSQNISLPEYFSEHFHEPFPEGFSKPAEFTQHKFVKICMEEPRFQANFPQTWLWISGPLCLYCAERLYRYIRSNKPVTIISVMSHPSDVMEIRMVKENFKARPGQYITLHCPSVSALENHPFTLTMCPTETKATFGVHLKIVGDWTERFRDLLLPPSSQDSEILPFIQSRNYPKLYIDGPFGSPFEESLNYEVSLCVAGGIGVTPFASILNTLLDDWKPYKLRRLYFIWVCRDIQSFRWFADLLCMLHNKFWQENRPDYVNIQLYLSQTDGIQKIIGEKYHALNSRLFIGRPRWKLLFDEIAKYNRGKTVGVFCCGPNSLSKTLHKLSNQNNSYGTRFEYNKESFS
Chain of NADPH oxidase 2 (Homo sapiens) (P04839 whole entry, looked up): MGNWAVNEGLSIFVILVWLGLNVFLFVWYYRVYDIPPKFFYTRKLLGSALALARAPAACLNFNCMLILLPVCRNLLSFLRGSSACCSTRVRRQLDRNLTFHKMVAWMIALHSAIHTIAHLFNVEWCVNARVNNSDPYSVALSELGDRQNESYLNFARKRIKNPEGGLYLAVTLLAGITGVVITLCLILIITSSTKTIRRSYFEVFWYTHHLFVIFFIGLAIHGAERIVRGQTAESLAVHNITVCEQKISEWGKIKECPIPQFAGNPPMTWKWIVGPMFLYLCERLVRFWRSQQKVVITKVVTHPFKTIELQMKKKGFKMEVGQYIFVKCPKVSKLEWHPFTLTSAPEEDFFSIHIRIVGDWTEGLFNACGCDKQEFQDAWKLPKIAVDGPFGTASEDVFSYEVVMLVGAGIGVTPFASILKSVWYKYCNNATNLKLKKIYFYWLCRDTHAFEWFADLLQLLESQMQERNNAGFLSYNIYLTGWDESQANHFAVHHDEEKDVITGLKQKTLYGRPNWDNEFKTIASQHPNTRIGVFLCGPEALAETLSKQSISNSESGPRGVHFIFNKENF

Structure (SMILES)	composite z-score [1]	z-score [2]	z-score [3]	z-score [4]	z-score [5]	composite z-score [6]	composite z-score [7]	composite z-score [8]	composite z-score [9]	composite z-score [10]	z-score [11]	composite z-score [12]	z-score [13]	z-score [14]	z-score [15]	z-score [16]	z-score [17]	z-score [18]	z-score [19]	z-score [20]
CCOC(=O)C=Cc1ccccc1O	0.0265	-4.76 (inactive)	-0.203 (inactive)	-0.471 (inactive)	-0.586 (inactive)	0.486	0.0051	0.399	0.146	0.158	-0.646 (inactive)	0.135	19.4 (active)	2.46 (inactive)	0.784 (inactive)	-1.43 (inactive)	1.47	-4.38 (inactive)	-2.24 (inactive)	-4.65
C=C(COC)C(=O)CC[C@H](OC(C)=O)c1ccc(OCCO)cc1	0.632	-3.53 (inactive)	-0.856 (inactive)	2.77 (inactive)	1.69 (inactive)	-0.0693	-0.0675	1.2	0.647	1.85	1.5 (inactive)	-0.0984	4.92 (inactive)	-1.68 (inactive)	1.91 (inactive)	-1.85 (inactive)	0.534	-2.84 (inactive)	-1.63 (inactive)	-2.22
C=C[C@@H](C)[C@H](O)c1ccc(OCCO)cc1	-0.872	-0.104 (inactive)	-0.307 (inactive)	0.166 (inactive)	-0.049 (inactive)	-1.83	-0.263	-3.14	-1.86	-0.509	0.227 (inactive)	-0.193	1.79 (inactive)	0.833 (inactive)	0.485 (inactive)	0.402 (inactive)	-0.198	-0.613 (inactive)	-0.311 (inactive)	0.394
CN(C)C(=O)[C@@]1(Cc2ccccc2)COC(c2ccc(OCCCO)cc2)=N1	-0.243	-2.58 (inactive)	0.59 (inactive)	1.74 (inactive)	-1.3 (inactive)	0.142	-0.661	0.0565	-0.22	-0.618	1.54 (inactive)	-0.57	20.9 (active)	3.73 (inactive)	2.46 (inactive)	1.09 (inactive)	0.0912	-1.26 (inactive)	0.108 (inactive)	-1.21
C=C(C(=O)CC[C@H](OC(=O)c1ccccc1-c1ccccc1C(=O)O)c1ccccc1OCCO)C(C)C	0.121	-0.594 (inactive)	-0.0112 (inactive)	3.25 (inactive)	1.19 (inactive)	-0.344	0.0569	0.659	0.34	1.49	0.342 (inactive)	-0.0573	6.14 (inactive)	1.12 (inactive)	2.1 (inactive)	0.577 (inactive)	-0.549	2.97 (inactive)	-0.13 (inactive)	-1.51
C=CCNC(=O)[C@H]1[C@@H]2C(=O)O[C@@H](c3ccccc3)[C@@H](c3ccccc3)N2[C@@H](c2ccc(OCCO)cc2)[C@]12C(=O)N(C(=O)OCCOC)c1ccc(C#Cc3ccc(OC)cc3)cc12	0.209	-5.38 (inactive)	0.054 (inactive)	-1.43 (inactive)	-0.857 (inactive)	0.51	0.152	0.563	0.86	1.72	2.2 (inactive)	0.323	3.4 (inactive)	1.31 (inactive)	-0.0152 (inactive)	0.121 (inactive)	2.44	1.19 (inactive)	0.615 (inactive)	-0.0482
C=CCC(OC(C)=O)[C@@H]1[C@@H](N(Cc2cccc3ccccc23)C(=O)c2ccc(-c3ccccc3)cc2)c2cc(OCCCO)ccc2N1C(=O)c1ccc(-c2ccccc2)cc1 (stereo not given in full)	0.09	0.457 (inactive)	-0.1 (inactive)	0.367 (inactive)	0.859 (inactive)	0.361	0.114	0.162	0.0809	0.286	-0.883 (inactive)	-0.06	0.311 (inactive)	-1.06 (inactive)	-0.942 (inactive)	-0.454 (inactive)	-0.0997	0.582 (inactive)	0.688 (inactive)	0.296
CC(C)CNC(=O)[C@@]1(C)c2ccccc2C(=O)N(Cc2cc(C(F)(F)F)cc(C(F)(F)F)c2)[C@H]1c1ccc(CO)cc1	-0.445	-3.12 (inactive)	0.92 (inactive)	0.414 (inactive)	-0.578 (inactive)	-0.366	-0.0987	-0.918	-0.267	-0.117	0.516 (inactive)	-0.101	7.12 (inactive)	1.13 (inactive)	2.06 (inactive)	0.428 (inactive)	-0.404	-0.766 (inactive)	0.596 (inactive)	0.821
COCCOC(=O)N1C(=O)[C@@]2(c3cc(C#CCC(C(=O)OC)C(=O)OC)ccc31)[C@H](C(=O)NC[C@H](O)c1ccccc1)[C@H]1C(=O)O[C@H](c3ccccc3)[C@H](c3ccccc3)N1[C@@H]2c1ccc(O)cc1	0.247	-1.1 (inactive)	-0.766 (inactive)	-0.191 (inactive)	-0.221 (inactive)	-0.003	-0.0509	-0.431	0.413	0.863	-0.128 (inactive)	0.0977	2.35 (inactive)	-0.27 (inactive)	0.283 (inactive)	0.27 (inactive)	0.0648	1.71 (inactive)	1.01 (inactive)	1.84
